Hit rate of the full screen: of about 340,000 compounds, about 2,100 (0.62%) were called active. These entries were drawn from the full list. Potency and affinity values are given separately. Unmarked numbers belong to inactive results.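 The calls were made as follows: active = first-screen hits whose inhibition reached a set limit at any dose in the follow-up dose series; inconclusive = inhibition above the set first-screen limit but never retested; inactive = the rest.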

This experiment deals with Rac GTPase-activating protein 1 (Homo sapiens) (UniProt Q9H0H5). The experiment in a line: blockers of MgcRacGAP-driven Rac1 GTP hydrolysis – biochemical, ADP Hunter fluorescence, primary and confirmatory, confirmation (AID 624330).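 Also: fluorescence reports GDP produced by GAP-driven GTP hydrolysis.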 Conditions: MgcRacGAP-stimulated Rac1 GTP hydrolysis, at 30 µM, active compounds read high, GST-tagged Rac1 F28L mutant substrate.
Chain of Rac GTPase-activating protein 1 (Homo sapiens) (Q9H0H5 whole entry, looked up): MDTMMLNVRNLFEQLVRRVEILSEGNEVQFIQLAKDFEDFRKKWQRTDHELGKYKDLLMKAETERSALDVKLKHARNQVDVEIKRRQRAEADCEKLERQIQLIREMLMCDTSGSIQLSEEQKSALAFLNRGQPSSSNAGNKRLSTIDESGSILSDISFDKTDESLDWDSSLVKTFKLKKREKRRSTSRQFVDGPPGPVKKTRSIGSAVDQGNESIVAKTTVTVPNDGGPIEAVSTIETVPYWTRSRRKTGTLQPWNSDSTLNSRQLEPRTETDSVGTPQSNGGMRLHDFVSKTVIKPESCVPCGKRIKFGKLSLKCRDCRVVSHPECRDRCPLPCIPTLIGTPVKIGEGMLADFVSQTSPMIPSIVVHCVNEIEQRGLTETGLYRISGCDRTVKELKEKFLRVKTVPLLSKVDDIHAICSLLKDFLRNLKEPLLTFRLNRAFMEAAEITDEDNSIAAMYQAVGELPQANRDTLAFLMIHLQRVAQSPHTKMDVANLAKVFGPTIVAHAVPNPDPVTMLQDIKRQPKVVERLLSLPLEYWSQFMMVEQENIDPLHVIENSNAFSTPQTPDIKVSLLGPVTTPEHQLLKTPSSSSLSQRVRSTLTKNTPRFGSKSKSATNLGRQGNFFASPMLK
As to `N#Cc1ccc(N[C@@H]2CCN3C(=O)c4ccccc4[C@@H]3C[C@H]2O)cc1`, the inhibition was 4.35%.
To `O=C1c2ccccc2[C@@H]2C[C@@H](O)[C@H](Nc3ccccc3)CCN12` belongs 8.38%.
For `CCC1CCCCN1Cc1ccc(OC)c(C)c1` (configuration not stated), the inhibition is 14.3%.
To `Cc1ccc(S(=O)(=O)NCCS(=O)(=O)N2CCN(c3ccccc3)CC2)cc1` belongs -3.13%; to `N=C(N)SCc1ccc(O)c([N+](=O)[O-])c1`, 14.6%.
With `CC(C)(c1ccc(O)c([N+](=O)[O-])c1)c1ccc(O)c([N+](=O)[O-])c1` the figure was 5%.
With `CN(CC(=O)Nc1ccc2c(c1)CCC2)CC(=O)Nc1ccccc1Br` the figure was 3.47%; with `Nc1ccc2c(c1)Cc1c(F)cccc1-2`, 19.7%; with `Nc1ccc2c(c1)Cc1cc(Cl)c(Cl)cc1-2`, 31.7%.
As for `CC(=O)Nc1c(Cl)cc2c(c1Cl)Cc1cc(N)ccc1-2`, the inhibition was 2.49%.
For the compound `O=[N+]([O-])c1cc2c(cc1Br)-c1ccccc1C2`, the inhibition was 3.13%.
To `Nc1ccc2c(c1)CCC2=O` belongs 1.82%.
With `CC(=O)Nc1cc2c(cc1Cl)-c1ccccc1C2` the figure was 0.41%.
With `COc1cc(N)ccc1-c1cc2ccccc2oc1=O` the figure was 3.42%; with `COc1cc2c(cc1[N+](=O)[O-])-c1ccccc1C2`, -0.68%.
For `O=C(CCc1nc2ccccc2s1)NCc1ccccc1F`, the inhibition was 3.81%.
With `CCSC1=N/C(=C\c2ccccc2)C(=O)N1` the figure was 7.65%.
Turning to `C/C(=N/NC(=O)C1CC1(c1ccccc1)c1ccccc1)c1ccco1` (configuration not stated), the inhibition is 10.7%.
With `COc1cc2cc(CN(Cc3cccnc3)C(=O)Nc3ccccc3)c(=O)[nH]c2cc1OC` the figure was 13.6%; with `CCCCn1c(N)c(N(CCOC)C(=O)CCN2C(=O)C3CC=CCC3C2=O)c(=O)[nH]c1=O` (configuration not stated), 9.87%.
On to `O=C(NCC(=O)N1CCCCCCC1)c1ccc(Cl)c(Cl)c1`, for which the inhibition was 16.3%.
To `CC(=O)Nc1ccc2c(c1Br)Cc1ccccc1-2` belongs 2.11%.
Turning to `Nc1c(Cl)cc2c(c1Br)Cc1ccccc1-2`, the inhibition is 13.1%.
To `O=C(CN1CCCCCC1)NC(c1ccccc1)c1ccccc1` belongs 25.4%; to `COCCNC(=O)CN1CCN(C(c2ccccc2)c2ccccc2)CC1`, 25.6%.
For `O=C(CN1CCN(C(c2ccccc2)c2ccccc2)CC1)NCc1ccccc1`, the inhibition was 4.24%.
As for `O=C(CN1CCN(Cc2ccccc2)CC1)Nc1ccc(Cl)cc1`, the inhibition is 10.4%.
Consider `O=C(CN1CCCC1)NC(c1ccccc1)c1ccccc1`, for which the inhibition is 23.8%.
With `CC1CN(CC(=O)NC(C)c2ccccc2)CC(C)O1` (configuration not stated) the figure was 10.1%; with `Cc1ccc(NC(=O)CN2CCN(Cc3ccccc3)CC2)cc1F`, 6.45%.
Take `CC1Cc2ccccc2N1CC(=O)NC(c1ccccc1)c1ccccc1` (configuration not stated): the inhibition is -0.83%.
Consider `CCN1CCN(C(=O)c2ccccc2Nc2ccc(SC(F)F)cc2)CC1`, for which the inhibition was 9.86%.
With `CCCCCC(=O)Nc1cccc(S(=O)(=O)NC2=NCCC2)c1` the figure was 6%.
To `O=C(NCc1ccccn1)c1ccc(NS(=O)(=O)c2cccc(Cl)c2)cc1` belongs 2.91%.
Consider `CC1CN(Cc2nc3c(c(=O)n(C)c(=O)n3C)n2CC(O)CO)CC(C)O1` (configuration not stated), for which the inhibition was 1.13%.
Consider `CC(NC(=O)C(C)N1CCN(Cc2ccccc2)CC1)c1ccccc1` (configuration not stated), for which the inhibition was 4.7%.
Consider `CC(NC(=O)C(C)N1CCN(Cc2ccccc2)CC1)c1ccc(F)cc1` (configuration not stated), for which the inhibition is 4.63%.
As to `CCn1c(SCC(=O)Nc2cccc(F)c2)nc2c(c1=O)SC(C)C2` (configuration not stated), the inhibition was 3.97%.
`Cc1ccc(-n2ccnc(SCC(=O)NC3CCCCC3)c2=O)cc1F`: the inhibition was 7.99%.
With `Cc1ccc(O)c(NC(=O)c2cc(-c3cccs3)on2)c1` the figure was 5.43%; with `O=C(Nc1cccc(Cl)c1)c1nc[nH]c1C(=O)NCCN(CCNC(=O)c1[nH]cnc1C(=O)Nc1cccc(Cl)c1)CCNC(=O)c1[nH]cnc1C(=O)Nc1cccc(Cl)c1`, 10.4%; with `O=C(c1cc(C2CC2)nn1-c1ccccc1)N1CCN(S(=O)(=O)c2ccc(F)cc2)CC1`, 4.93%.
With `COc1ccc2[nH]cc(CCNC(C)=O)c2c1` the figure was -0.52%.
To `COc1cc2c(CCNC(C)=O)c[nH]c2cc1Cl` belongs 7.18%; to `O=C(C1CCN(C2CCN(Cc3ccc4c(c3)CCO4)CC2)CC1)N1CCOCC1`, 3.51%; to `COc1ccc(CCNC(=O)C2CCN(S(=O)(=O)c3ccc(C)cc3)CC2)cc1OC`, -4.11%.
`COc1cccc(N(CC(=O)NC2CCCCC2)C(=O)Cn2nnc(-c3ccc(C)o3)n2)c1`: the inhibition is -3.15%.
In the case of `Cc1ccsc1/C=N/NC(=O)c1cccc(S(=O)(=O)Nc2ccccc2Cl)c1`, the inhibition is 13.6%.
With `CC(Cn1cncn1)C(=O)N1CCN(S(=O)(=O)c2ccccc2)CC1` (configuration not stated), the inhibition was 5.09%.
To `CC(=O)Nc1ccc(NC(=O)C(C)OC(=O)CCN=C2NS(=O)(=O)c3ccccc32)cc1` (configuration not stated) belongs 7.31%; to `Cc1csc(=O)n1CC(=O)OC(C)C(=O)Nc1ccc(F)c(F)c1F` (configuration not stated), 7.87%.
With `CC(OC(=O)c1cccc(N2C(=O)c3ccccc3C2=O)c1)C(=O)Nc1ccc(N(C)C)cc1` (configuration not stated) the figure was 5.16%; with `Cc1csc(=O)n1CC(=O)OC(C)C(=O)Nc1cccc(Cl)c1` (configuration not stated), 5.89%.
For `Cc1ccc(-n2c(Cc3cccn3C)nnc2SCC(=O)N2CCc3ccccc32)cc1`, the inhibition is 19%.
To `COc1cc(OC)c(OC)cc1CN1CCN(Cc2cccn2C)CC1` belongs 31.5%; to `CCN(Cc1ccccc1)C1CCN(Cc2ccccc2)CC1`, -17.1%; to `COc1ccccc1CN1CCCCCC1`, 24.6%.
To `CSc1ccc(/C=N/N2CCN(Cc3ccccc3Cl)CC2)cc1` belongs 0.33%; to `CSc1ccc(CN2CCCCCC2)cc1`, 18.5%.
As for `COc1cc(OC)c(OC)cc1CN1CCN(c2ccccc2OC)CC1`, the inhibition is 19.5%.
With `CCN(Cc1ccccc1)C(=O)C1CCN(Cc2ccc(SC)cc2)CC1`, the inhibition was 23.2%.
For `COc1cc(OC)c(OC)cc1CN1CCN(c2ccc(F)cc2)CC1`, the inhibition is 10.3%.

Source of the values: PubChem BioAssay AID624330 (Southern Research Specialized Biocontainment Screening …, 2012).
